Binding signal data for eight sequences are collected here from publication PMC7862700, “An all-to-all approach to the identification of sequence-specific readers for epigenetic DNA modifications on cytosine”.

Holding throughout (experiment): DAPPL (digital affinity profiling via proximity ligation, sequencing); 10 mM Tris-HCl pH 7.5, 50 mM NaCl, 1 mM DTT, 4% glycerol, room temperature, 30 min; GST-TFs on glutathione beads, 16-mer random dsDNA library, 0.1% formaldehyde crosslink after washing; high values mean tight binding
Conditions in all cases: protein: recombinant; tags: N-terminal GST; dsDNA, one strand shown

The target in assay [1] is T1, ERF (Homo sapiens, UniProt P50548 1-548).
T1 sequence: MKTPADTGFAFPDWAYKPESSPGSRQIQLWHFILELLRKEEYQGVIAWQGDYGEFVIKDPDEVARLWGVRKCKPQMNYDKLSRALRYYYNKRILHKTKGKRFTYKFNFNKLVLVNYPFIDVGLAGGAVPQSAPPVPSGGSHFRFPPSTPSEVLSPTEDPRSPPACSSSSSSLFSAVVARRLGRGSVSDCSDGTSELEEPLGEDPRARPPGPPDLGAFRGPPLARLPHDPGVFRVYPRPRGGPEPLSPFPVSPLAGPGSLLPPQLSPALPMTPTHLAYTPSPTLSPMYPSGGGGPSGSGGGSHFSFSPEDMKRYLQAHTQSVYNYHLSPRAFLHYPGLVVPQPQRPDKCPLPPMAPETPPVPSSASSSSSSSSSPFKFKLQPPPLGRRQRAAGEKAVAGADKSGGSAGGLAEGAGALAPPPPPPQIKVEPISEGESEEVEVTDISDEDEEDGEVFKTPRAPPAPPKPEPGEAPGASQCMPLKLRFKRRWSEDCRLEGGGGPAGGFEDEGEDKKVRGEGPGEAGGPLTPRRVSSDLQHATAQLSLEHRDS
The essentials:
(§1)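 Human transcription factors carrying a GST fusion were produced in yeast, bound to glutathione beads, tagged with DNA barcodes and pooled together with a tag-only sample. Each pool was held with 200 nmole of a random double-stranded 16-mer DNA library in Tris/NaCl/DTT/glycerol buffer for 30 min at room temperature, then washed, crosslinked in 0.1% formaldehyde, proximity-ligated with BsaI/T4 ligase (1 h, 37 °C), PCR-amplified and sequenced on an Illumina NextSeq500. Binding signal is the read frequency of each hexamer for a given factor divided by its frequency in the tag-only sample.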

Assay [2] addresses T2, ETV3L (Homo sapiens, UniProt Q6ZN32 1-361).
T2 sequence: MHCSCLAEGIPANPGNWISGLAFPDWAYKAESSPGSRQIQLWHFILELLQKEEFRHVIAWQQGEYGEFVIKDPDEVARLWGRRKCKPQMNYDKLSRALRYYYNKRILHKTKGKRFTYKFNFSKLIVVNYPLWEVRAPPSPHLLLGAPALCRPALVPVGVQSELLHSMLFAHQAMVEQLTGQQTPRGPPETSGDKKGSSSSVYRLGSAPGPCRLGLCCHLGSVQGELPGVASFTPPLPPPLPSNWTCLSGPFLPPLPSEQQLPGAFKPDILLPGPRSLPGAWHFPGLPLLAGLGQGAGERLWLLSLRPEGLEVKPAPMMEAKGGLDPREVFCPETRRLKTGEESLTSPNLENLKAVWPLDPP
The method, boiled down:
as §1

For assay [3], the target named is T3, ETS2 (Homo sapiens, UniProt P15036 1-469).
T3 sequence: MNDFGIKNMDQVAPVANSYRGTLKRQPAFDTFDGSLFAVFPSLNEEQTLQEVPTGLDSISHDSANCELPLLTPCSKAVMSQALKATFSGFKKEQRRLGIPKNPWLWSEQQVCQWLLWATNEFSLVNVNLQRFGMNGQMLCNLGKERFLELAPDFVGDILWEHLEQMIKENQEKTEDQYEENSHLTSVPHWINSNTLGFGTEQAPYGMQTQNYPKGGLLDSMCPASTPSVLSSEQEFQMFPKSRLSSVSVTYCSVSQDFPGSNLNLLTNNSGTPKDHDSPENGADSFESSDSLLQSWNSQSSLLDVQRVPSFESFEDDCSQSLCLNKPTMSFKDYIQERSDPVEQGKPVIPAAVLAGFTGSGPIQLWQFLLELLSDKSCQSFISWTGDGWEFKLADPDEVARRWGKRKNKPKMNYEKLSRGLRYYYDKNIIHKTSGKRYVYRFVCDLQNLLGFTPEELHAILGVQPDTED
The method, boiled down: as §1

Assay [4] addresses T4, SPDEF (Homo sapiens, UniProt O95238 1-335).
T4 sequence: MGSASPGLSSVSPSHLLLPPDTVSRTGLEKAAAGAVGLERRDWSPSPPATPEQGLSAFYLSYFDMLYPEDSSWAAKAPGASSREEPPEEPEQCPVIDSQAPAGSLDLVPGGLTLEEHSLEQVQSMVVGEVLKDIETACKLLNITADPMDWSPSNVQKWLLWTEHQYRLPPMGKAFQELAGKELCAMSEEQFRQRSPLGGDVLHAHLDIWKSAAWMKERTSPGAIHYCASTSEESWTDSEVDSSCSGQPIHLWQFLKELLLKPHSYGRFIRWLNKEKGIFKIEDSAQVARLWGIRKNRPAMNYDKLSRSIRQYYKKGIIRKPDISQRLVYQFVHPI
The essentials:
as §1

Assay [5] deals with T5, ETV7 (Homo sapiens, UniProt Q9Y603 1-341).
T5 sequence: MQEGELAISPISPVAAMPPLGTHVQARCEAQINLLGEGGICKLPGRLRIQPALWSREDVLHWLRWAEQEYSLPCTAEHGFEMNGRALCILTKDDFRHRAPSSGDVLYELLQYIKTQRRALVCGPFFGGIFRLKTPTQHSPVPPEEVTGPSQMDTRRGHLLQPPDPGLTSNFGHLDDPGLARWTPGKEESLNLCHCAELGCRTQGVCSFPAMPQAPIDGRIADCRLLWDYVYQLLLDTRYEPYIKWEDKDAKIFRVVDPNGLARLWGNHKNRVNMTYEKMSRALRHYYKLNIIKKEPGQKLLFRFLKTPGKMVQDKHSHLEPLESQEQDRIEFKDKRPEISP
The essentials:
as §1

Assay [6] addresses T6, ELF5 (Homo sapiens, UniProt Q9UKW6-2 1-255).
T6 sequence: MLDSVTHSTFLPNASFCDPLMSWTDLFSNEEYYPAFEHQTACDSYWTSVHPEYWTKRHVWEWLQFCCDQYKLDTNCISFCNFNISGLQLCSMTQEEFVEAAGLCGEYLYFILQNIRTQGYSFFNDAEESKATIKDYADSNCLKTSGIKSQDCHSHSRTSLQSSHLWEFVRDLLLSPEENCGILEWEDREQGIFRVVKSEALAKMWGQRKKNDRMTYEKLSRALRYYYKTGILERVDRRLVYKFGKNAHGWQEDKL
The method, boiled down: as §1

For assay [7], the target named is T7, ETV3 (Homo sapiens, UniProt P41162-2 1-143).
T7 sequence: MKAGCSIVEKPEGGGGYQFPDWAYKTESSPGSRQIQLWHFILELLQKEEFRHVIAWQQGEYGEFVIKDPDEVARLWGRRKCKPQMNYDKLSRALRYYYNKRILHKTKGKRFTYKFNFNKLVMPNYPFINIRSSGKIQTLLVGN
The method, boiled down: as §1

For assay [8], the target named is ETV6 (Homo sapiens, UniProt P41212 1-452). The essentials: as §1
Sequence of ETV6 (P41212 whole entry): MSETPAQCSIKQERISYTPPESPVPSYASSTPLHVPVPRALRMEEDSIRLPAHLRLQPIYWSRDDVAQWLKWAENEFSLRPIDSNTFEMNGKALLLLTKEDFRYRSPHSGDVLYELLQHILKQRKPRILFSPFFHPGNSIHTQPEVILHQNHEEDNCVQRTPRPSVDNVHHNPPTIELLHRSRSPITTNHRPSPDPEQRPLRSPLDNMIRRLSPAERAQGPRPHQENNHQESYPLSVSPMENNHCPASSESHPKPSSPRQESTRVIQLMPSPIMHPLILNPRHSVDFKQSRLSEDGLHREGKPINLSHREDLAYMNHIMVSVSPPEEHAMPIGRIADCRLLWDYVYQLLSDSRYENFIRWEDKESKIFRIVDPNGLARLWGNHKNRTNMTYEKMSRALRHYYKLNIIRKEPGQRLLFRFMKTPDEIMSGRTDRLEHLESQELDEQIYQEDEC

Turning to TTTCCA, the binding signal in assay [1] was 1.32 fold enrichment (6-mer frequency, TF over GST control); in assay [2], 1.41 fold enrichment (6-mer frequency, TF over GST control); in assay [3], 1.38 fold enrichment (6-mer frequency, TF over GST control); in assay [4], 1.29 fold enrichment (6-mer frequency, TF over GST control); in assay [5], 1.35 fold enrichment (6-mer frequency, TF over GST control); in assay [6] it was 1.43 fold enrichment (6-mer frequency, TF over GST control). Further, the binding signal in assay [7] was 1.45 fold enrichment (6-mer frequency, TF over GST control); in assay [8], 1.54 fold enrichment (6-mer frequency, TF over GST control).
As to TTGTTG, the binding signal in assay [1] is 1.13 fold enrichment (6-mer frequency, TF over GST control); in assay [2], 1.21 fold enrichment (6-mer frequency, TF over GST control); in assay [3], 1.1 fold enrichment (6-mer frequency, TF over GST control); in assay [4], 1.11 fold enrichment (6-mer frequency, TF over GST control); in assay [5] it was 1.12 fold enrichment (6-mer frequency, TF over GST control); in assay [6], 1.13 fold enrichment (6-mer frequency, TF over GST control). In addition, the binding signal in assay [7] was 1.19 fold enrichment (6-mer frequency, TF over GST control); in assay [8], 1.07 fold enrichment (6-mer frequency, TF over GST control).
In the case of TTTGGC, the binding signal is 1.29 fold enrichment (6-mer frequency, TF over GST control) in assay [1]; 1.23 fold enrichment (6-mer frequency, TF over GST control) in assay [2]; 1.18 fold enrichment (6-mer frequency, TF over GST control) in assay [3]; 1.12 fold enrichment (6-mer frequency, TF over GST control) in assay [4]; 1.24 fold enrichment (6-mer frequency, TF over GST control) in assay [5]; 1.18 fold enrichment (6-mer frequency, TF over GST control) in assay [6]. Moreover, the binding signal is 1.21 fold enrichment (6-mer frequency, TF over GST control) in assay [7] and 1.26 fold enrichment (6-mer frequency, TF over GST control) in assay [8].
As for AGATGC, the binding signal in assay [1] was 1.23 fold enrichment (6-mer frequency, TF over GST control); in assay [2], 1.09 fold enrichment (6-mer frequency, TF over GST control); in assay [3], 1.09 fold enrichment (6-mer frequency, TF over GST control); in assay [4], 1.03 fold enrichment (6-mer frequency, TF over GST control); in assay [5], 1.03 fold enrichment (6-mer frequency, TF over GST control); in assay [6] it was 1.12 fold enrichment (6-mer frequency, TF over GST control). In addition, the binding signal in assay [7] was 1.06 fold enrichment (6-mer frequency, TF over GST control); in assay [8] it was 1.04 fold enrichment (6-mer frequency, TF over GST control).
As to TGCTTG, the binding signal in assay [1] was 1.14 fold enrichment (6-mer frequency, TF over GST control); in assay [2], 1.13 fold enrichment (6-mer frequency, TF over GST control); in assay [3], 1.14 fold enrichment (6-mer frequency, TF over GST control); in assay [4], 1.11 fold enrichment (6-mer frequency, TF over GST control); in assay [5], 1.19 fold enrichment (6-mer frequency, TF over GST control); in assay [6] it was 1.04 fold enrichment (6-mer frequency, TF over GST control). In addition, the binding signal in assay [7] is 1.17 fold enrichment (6-mer frequency, TF over GST control); in assay [8] it was 1.11 fold enrichment (6-mer frequency, TF over GST control).
Turning to CAAGTA, the binding signal in assay [1] was 1.14 fold enrichment (6-mer frequency, TF over GST control); in assay [2], 1.09 fold enrichment (6-mer frequency, TF over GST control); in assay [3] it was 1.05 fold enrichment (6-mer frequency, TF over GST control); in assay [4], 1.08 fold enrichment (6-mer frequency, TF over GST control); in assay [5] it was 1.11 fold enrichment (6-mer frequency, TF over GST control); in assay [6] it was 1.06 fold enrichment (6-mer frequency, TF over GST control). Besides, the binding signal in assay [7] was 1.11 fold enrichment (6-mer frequency, TF over GST control); in assay [8], 1.14 fold enrichment (6-mer frequency, TF over GST control).
Consider AAGCAG, for which the binding signal was 1 fold enrichment (6-mer frequency, TF over GST control) in assay [1]; 1.04 fold enrichment (6-mer frequency, TF over GST control) in assay [2]; 1.14 fold enrichment (6-mer frequency, TF over GST control) in assay [3]; 1.13 fold enrichment (6-mer frequency, TF over GST control) in assay [4]; 1.14 fold enrichment (6-mer frequency, TF over GST control) in assay [5]; 1.19 fold enrichment (6-mer frequency, TF over GST control) in assay [6]. The binding signal is 1.1 fold enrichment (6-mer frequency, TF over GST control) in assay [7] and 1.11 fold enrichment (6-mer frequency, TF over GST control) in assay [8].
With TACGCA, the binding signal in assay [1] is 1.28 fold enrichment (6-mer frequency, TF over GST control); in assay [2], 1.12 fold enrichment (6-mer frequency, TF over GST control); in assay [3], 1.2 fold enrichment (6-mer frequency, TF over GST control); in assay [4] it was 1.16 fold enrichment (6-mer frequency, TF over GST control); in assay [5], 1.12 fold enrichment (6-mer frequency, TF over GST control); in assay [6] it was 1.11 fold enrichment (6-mer frequency, TF over GST control). Besides, the binding signal in assay [7] was 1.1 fold enrichment (6-mer frequency, TF over GST control); in assay [8], 1.18 fold enrichment (6-mer frequency, TF over GST control).
